SW480 rereplic: DNA re-replication induction in SW480 cells | Potency, µM (titrated, usually from 46.1 µM), for inactives: at the highest dose re-replication activation, actives largely listed as activators | 1.8% of 340,000 active | SW480 DNA re-replication, Hoechst DNA content imaging, 48 h; also: % of control where 0% means no effect; nearly all actives have a fitted effect of over 55% in size
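Quantitative HTS format with DMSO vehicle controls; 48 hr drug incubation at 37 C, then 40 min Hoechst staining and scanning imager measurement at 405 nm excitation.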
KB-V1 cytotox: KB-V1 MDR subline cytotoxicity; 3.4% of 400,000 active; KB-V1 MDR cells viability, CellTiter-Glo, 72 h; Potency, µM (titrated, usually from 46.1 µM), hits mostly cytotoxic; also: % is scaled to controls: 0 for no effect and ±100 for the full control effect; nearly all actives have a fitted effect of over 60% in size
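Following 72 h at 37 degrees C with compound, KB-V1 cell viability was read by CellTiter-Glo luminescence, medium being phenol-red-free DMEM plus 10% FBS; concentration-response parameters came from normalized, curve-fitted qHTS data.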
MCF10A rerep: inducers of DNA re-replication in MCF 10A breast cells; 2.9% of 350,000 active; AID 624296; MCF 10A DNA re-replication, Hoechst nuclear intensity, 48 h; Potency, µM (doses to about 46.1 µM), without a hit: top-dose activity, positive = re-replication, most hits filed as activators; also: % of control where 0% means no effect; nearly all actives have a fitted effect of over 50% in size
KB-3-1 cytotox: kills parental KB-3-1 adenocarcinoma cells | 1.4% of 400,000 active | Potency, µM (series often up to 46.1 µM), usual class: cytotoxic | KB-3-1 viability, CellTiter-Glo ATP luminescence, 72 h; also: % is scaled to controls: 0 for no effect and ±100 for the full control effect; nearly all actives have a fitted effect of over 60% in size
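Screening of KB-3-1 cells (DMEM, 10% FBS, phenol-red free) ran from lowest to highest compound concentration; after 72 h at 37 °C viability was read luminescently and curves fitted.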
ELG1 repair inh: blocks ELG1-dependent DNA repair in HEK293T cells; AID 504467; 2.3% of 330,000 active; Potency, µM (top dose mostly 46.1 µM), for the others: at the top dose activity change, negative = inhibition, hits mostly inhibitors; HEK293T ELG1-luciferase reporter, luminescence, 16 h; DNA damage induced by 5-fluorouridine; also: % is scaled to controls: 0 for no effect and ±100 for the full control effect; nearly all actives have a fitted effect of over 55% in size
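Luminescence from the luciferase reporter, measured 30 min after ONE-Glo reagent at room temperature, was the read-out. Beforehand, 2,000 cells per well were exposed for 16 hr at 37 °C to 5-fluorouridine together with compound or vehicle.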
An asterisk follows results filed as active; i = inactive; ? = inconclusive; nt = not tested or not shown. This is a sample that favours compounds with a hit; in the whole collection about 8.1% have one here. Calls follow the shape of the dose curve; as a rule, active = well fitted curve in the direction sought with a large enough effect; inconclusive = small, poorly fitted or top-dose-only effect, or another doubt; inactive = no such curve, though single readings can be large; an effect the other way counts as inactive or inconclusive. Potency is read from the fitted curve at half-maximal effect.

SMILES	SW480 rereplic	KB-V1 cytotox	MCF10A rerep	KB-3-1 cytotox	ELG1 repair inh
C=CCNC(=O)CSc1nnc(-c2ccccn2)n1Cc1ccccc1	-17%	i	-3%	i	-11%
Cc1csc2nc(-c3cccc(NS(C)(=O)=O)c3)cn12	nt	i	nt	i	nt
Cc1cccc(N2C(=S)NC3c4cc(Cl)ccc4OC2(C)C3C(=O)N(C)C)c1 (configuration not stated)	12%	i	1%	i	-15%
CCc1ccc(NCc2cc3cc4c(cc3n(CC(=O)Nc3ccc(F)cc3)c2=O)OCCO4)cc1	nt	i	nt	?	nt
COc1ccc(N(C)C(=O)CCC(=O)Nc2ccc3nc(N4CCOCC4)cc(C)c3c2)c(OC)c1	9%	16µM*	?	?	?
O=S(=O)(NCCc1ccncc1)c1ccc(S(=O)(=O)N2CCCCCC2)cc1	1%	18µM*	?	i	?
CCc1ccc(OCc2nc(-c3ccc(-n4cccc4)cc3)no2)cc1	nt	i	nt	i	nt
Cc1ccc(OCC(=O)Nc2cccc(S(=O)(=O)N3CCCCC3)c2)c([N+](=O)[O-])n1	1%	i	-1%	i	-17%
Cc1ccc(S(=O)(=O)N2CCC(C(=O)N/N=C/c3ccccc3[N+](=O)[O-])CC2)cc1	?	13µM*	-3%	i	-10%
CN1C(=O)/C(=C/c2ccc(C(F)(F)F)cc2)Sc2ccc(C(=O)N3CCN(c4ccccn4)CC3)cc21	2%	i	?	i	?
CC(C)(C)C(=O)Nc1ccc(/C=C/C(=O)c2ccco2)cc1	24%	i	?	i	?
Cc1nn(Cc2ccc(Cl)c(Cl)c2)c(C)c1NC(=O)c1cc(-c2ccco2)on1	?	5.2µM*	?	?	?
CN(c1cccc(Cl)c1)S(=O)(=O)c1cccc(C(=O)Nc2nc3ccccc3[nH]2)c1	?	?	8.2µM*	15µM*	?
CC(=O)Nc1cc(-c2ccc(F)cc2)cn2c(-c3ccc(F)cc3)cnc12	nt	i	nt	i	nt
O=C(Nc1ccccc1)c1cccc(S(=O)(=O)NCc2ccco2)c1	-3%	23µM*	5%	?	-15%
CN1c2ccccc2C(O)=C(C(=S)Nc2ccccc2)S1(=O)=O	-10%	i	7%	i	3%
COc1cccc(N2CCN(c3c4c(nc5ncnn35)CCC4)CC2)c1	-1%	?	4%	23µM*	-29%
CC(C)(C)OC(=O)N1CCC(NC(=O)c2[nH]cnc2C(=O)Nc2cccc(Cl)c2)CC1	1%	?	-11%	i	18µM*
CCOCCCn1c(=NC(C)=O)c(C#N)cc2c(=O)n3ccccc3nc21	7.3µM*	i	2.6µM*	i	0%
CCCCc1c(-c2ccccc2OC)ncn1Cc1ccc(-c2ccccc2)cc1	nt	10µM*	nt	?	nt
Cc1cnc(C(=O)Nc2cccc(-c3nnc4n3CCCCC4)c2)cn1	-7%	i	-1%	i	-3%
CCN1CCN(CNC(=O)c2cnccn2)CC1	9%	23µM*	16%	?	15%
CCOc1ccc(N2C(=O)CC(Cc3cc(C)cc(C)c3)C2=O)cc1 (configuration not stated)	-1%	i	0%	i	-22%
c1ccc(CSc2ccc3nnc(-c4cccnc4)n3n2)cc1	-10%	18µM*	2%	i	0%
Nc1[nH]n2c(=O)cc(-c3ccccc3)nc2c1N=Nc1ccc(S(N)(=O)=O)cc1	1%	i	-7%	i	9%
CCCCN1C(=O)c2ccc(C(=O)Nc3ccc(C)c(S(=O)(=O)N(C)C)c3)cc2C1=O	0%	12µM*	13%	?	?
COCCOC(=O)c1c(NC(=O)CN2CCc3ccccc32)sc(C(N)=O)c1C	27%	i	-3%	i	?
O=C(C1CCC(N2C(=O)C3CC=CCC3C2=O)CC1)N1CCCCC1 (configuration not stated)	0%	i	-8%	i	9%
CS(=O)(=O)c1ccc(C(=O)OCC(=O)NC23CC4CC(CC(C4)C2)C3)cc1[N+](=O)[O-]	?	i	4.1µM*	i	23%

Assay outcomes: PubChem BioAssay, National Center for Advancing Translational Sciences (NCATS)
